Source: PubChem BioAssay (EPA / NIEHS)
Results filed as inconclusive are left out. The source made the active and inactive calls. Rule for the calls, unless noted: active = hit-call score of the fitted dose curve at least 0.9, where 1 is the maximum; inactive = score below 0.9.

Assays:
[1] = CCTE_Shafer_MEA_acute_LDH: CCTE's Lactate Dehydrogenase Assay for Cytotoxicity in the Neural Acute Assay, Shafer Lab (AID 2284086; active = hit-call score of the fitted dose curve at least 0.9, where 1 is the maximum;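 note: active means LDH release rises above DMSO vehicle level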)
How it was run: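 Medium collected from MEA wells of primary rat cortical cultures (DIV 13 or 15) immediately after 40 min chemical exposure is assayed spectrophotometrically for lactate dehydrogenase activity. Endpoint fitted in positive direction versus DMSO.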

[2] = UKN2_HCS_IMR90_neural_migration: University of Konstanz (UKN) Leist Lab Neural Crest Cell Migration Assay in human induced IMR90 Pluripotent Stem Cells (UKN2) (AID 2284204); settings: actives raise or lower the signal
How it was run: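 Using a 96-well stopper format with PLO/laminin/fibronectin coating, neural crest cells from iPSC migrate in cytokine-supplemented N2-S medium; after 24 h, chemicals are applied for a further 24 h, then cells are imaged after dye staining.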

[3] = IUF_NPC1b_proliferation_BrdU_72hr: Leibniz Research Institute for Environmental Medicine (IUF) 72-hour Neural Progenitor Cell Bromodeoxyuridine (BrdU) Proliferation Assay (NPC1b) (AID 2284207)
How it was run: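 Neural progenitor spheres of human fetal origin are treated for three days; BrdU added for the last 16 h is quantified by luminescence ELISA, with DMSO as baseline and EGF/FGF omission as positive control.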

[4] = IUF_NPC1a_proliferation_area_72hr: Leibniz Research Institute for Environmental Medicine (IUF) 72-hour Neural Progenitor Cell Proliferation Area Assay (NPC1a) (AID 2284208)
How it was run: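 Single 0.25–0.35 mm human fetal neural progenitor spheres in proliferation medium with EGF and FGF, exposed 72 h from plating without renewal at 37C, pH 7.2-7.6. Sphere area growth measured by automated phase-contrast imaging, relative to DMSO.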

[5] = IUF_NPC1_viability_72hr: Viability Assessment at 72 hours in the Leibniz Research Institute for Environmental Medicine (IUF) Neural Progenitor Cell Proliferation Assay (NPC1) (AID 2284209)
How it was run: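 Spheres of primary human neural progenitors were plated singly in proliferation medium and treated for 72 h. Mitochondrial reduction of resazurin was then measured by fluorescence and analysed against DMSO controls.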

CCCCC(CC)COP(=O)(O)OCC(CC)CCCC (centres undefined)
outcome [1]: inactive

CCCCCCOC(=O)c1ccccc1O
outcome [1]: inactive

CC(CCl)OP(=O)(OC(C)CCl)OC(C)CCl (centres undefined)
outcome [2]: inactive
outcome [3]: inactive
outcome [4]: inactive
outcome [5]: inactive

OC[C@@H](O)[C@@H](O)[C@H](O)[C@@H](O)CO
outcome [3]: inactive
outcome [4]: inactive
outcome [5]: inactive
